According to PubChem BioAssay (NCI):
The panel holds about 79,000 compounds, 15% with a hit somewhere; the sample as a whole holds those more often. A number with no mark means an inactive call. Calls of active or inactive are those of the source. Rule as the data show it: active = growth inhibition above about 70%; inactive = the rest.

Assay: NCI Yeast Anticancer Drug Screen. Data for the sgs1 mgt1 strain (AID 161);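 also: 0% = growth of cultures given vehicle only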
Conditions: S. cerevisiae sgs1 mgt1 strain, at 50.0 µM, hits give high values
Method in brief: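 Genetically altered yeast, compound exposure, growth inhibition relative to vehicle.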
Compound C=CC1=C(C)C2=NC1=CC1=NC(=C(CC)/C1=C\O)C=C1N=C3C(=C1C)C(=O)[C@H](C(=O)OC)C3=C1NC(=C2)[C@@H](C)[C@@H]1CCC(=O)O has a growth inhibition of 4.1%.
Compound CCOC(=O)c1cc(C)nc2c1c(=O)n(-c1ccccc1)c(=O)n2CCCCN1CCN(c2ncccn2)CC1 has a growth inhibition of 12.2%.
Work on COc1ccc2c(C)cc(N/N=C/c3ccc(C)s3)nc2c1 yielded a growth inhibition of -19.4%.
Work on CC1(C)C2CCC1(CS(=O)(=O)O)C(=O)C2 (stereo not drawn) yielded a growth inhibition of -12.4%.
For CCCCCCCCCC(O)CC(=O)c1c(O)cccc1O (stereo not drawn), the growth inhibition was 82.8% (active).
C[C@@H]1C[C@](O)([C@@H](C)Cl)C(=O)O[C@@H]2CCN3CC=C(COC(=O)[C@]1(C)O)[C@H]23 gave a growth inhibition of -7.95%.
For COc1ccc(C2c3cc4c(c(OC)c3CC3OCC(=O)C32)OCO4)cc1OC (stereo not drawn), the growth inhibition was 22.6%.
O=C1C=CC=C/C1=C1\N=C(c2ccccc2OCC(=O)c2ccc(Br)cc2)SS1 showed a growth inhibition of 12.8%.
For O=S(=O)(O)c1cc(O)c2c(O)cc(S(=O)(=O)O)cc2c1, the growth inhibition was -21.2%.
Compound NNc1[nH]c(=S)[nH]c1C(N)=O has a growth inhibition of -21.4%.
In the case of COC(=O)C(C(=O)C(=O)Nc1c(C)cccc1C(C)(C)C)c1nc2ccc(Cl)cc2[nH]c1=O (stereo not drawn), the growth inhibition is reported as -2.25%.
CCCCCCCCCCCCC/C=C/[C@H]1[C@@H](C(=O)OC)N1S(=O)c1ccc(C)cc1 (stereo partly drawn) gave a growth inhibition of 1.25%.
For Cc1ccc(OCC2OC(n3cnc4nc(N)nc(Cl)c43)CC2Oc2ccc(C)cc2)cc1 (stereo not drawn), the growth inhibition was 44.7%.
COc1ccc2nc(NC(=O)/C(C#N)=C/c3ccccc3)sc2c1 gave a growth inhibition of 44.6%.

Assay: NCI Yeast Anticancer Drug Screen. Data for the cln2 rad14 strain (AID 165);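 also: 0% = growth equal to vehicle treated cultures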
Conditions: S. cerevisiae cln2 rad14 strain, at 50.0 µM, hits give high values
Method in brief: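 Each compound was tested on cln2 rad14 yeast. Inhibition of growth was calculated against vehicle-exposed controls.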
C=CC1=C(C)C2=NC1=CC1=NC(=C(CC)/C1=C\O)C=C1N=C3C(=C1C)C(=O)[C@H](C(=O)OC)C3=C1NC(=C2)[C@@H](C)[C@@H]1CCC(=O)O showed a growth inhibition of 9.15%.
In the case of CCOC(=O)c1cc(C)nc2c1c(=O)n(-c1ccccc1)c(=O)n2CCCCN1CCN(c2ncccn2)CC1, the growth inhibition is reported as 7.45%.
Work on COc1ccc2c(C)cc(N/N=C/c3ccc(C)s3)nc2c1 yielded a growth inhibition of 9.05%.
Compound CC1(C)C2CCC1(CS(=O)(=O)O)C(=O)C2 (stereo not drawn) has a growth inhibition of -58.4%.
With C=C(CCC(C(=O)O)C1CCC2(C)C3=C(CCC12C)C1(C)CCC(O)C(C)(C)C1CC3)C(C)C (stereo not drawn) the growth inhibition was 2.15%.
With CCCCCCCCCC(O)CC(=O)c1c(O)cccc1O (stereo not drawn) the growth inhibition was 86.2% (active).
For C[C@@H]1C[C@](O)([C@@H](C)Cl)C(=O)O[C@@H]2CCN3CC=C(COC(=O)[C@]1(C)O)[C@H]23, the growth inhibition was -11.1%.
With COc1ccc(C2c3cc4c(c(OC)c3CC3OCC(=O)C32)OCO4)cc1OC (stereo not drawn) the growth inhibition was 13.1%.
O=C1C=CC=C/C1=C1\N=C(c2ccccc2OCC(=O)c2ccc(Br)cc2)SS1 showed a growth inhibition of 8.75%.
Compound NNc1[nH]c(=S)[nH]c1C(N)=O has a growth inhibition of -7.65%.
COC(=O)C(C(=O)C(=O)Nc1c(C)cccc1C(C)(C)C)c1nc2ccc(Cl)cc2[nH]c1=O (stereo not drawn) showed a growth inhibition of 16.9%.
Compound CCCCCCCCCCCCC/C=C/[C@H]1[C@@H](C(=O)OC)N1S(=O)c1ccc(C)cc1 (stereo partly drawn) has a growth inhibition of -13.1%.
Cc1ccc(OCC2OC(n3cnc4nc(N)nc(Cl)c43)CC2Oc2ccc(C)cc2)cc1 (stereo not drawn) showed a growth inhibition of 46.5%.
Work on COc1ccc2nc(NC(=O)/C(C#N)=C/c3ccccc3)sc2c1 yielded a growth inhibition of -3.3%.

Assay: NCI Yeast Anticancer Drug Screen. Data for the bub3 strain (AID 167)
Conditions: S. cerevisiae bub3 mutant strain, at 50.0 µM, hits give high values
Method in brief: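 Steps: expose the mutant yeast strain to compound; grow alongside vehicle-treated cultures; measure growth; express inhibition against the vehicle cultures.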
C=CC1=C(C)C2=NC1=CC1=NC(=C(CC)/C1=C\O)C=C1N=C3C(=C1C)C(=O)[C@H](C(=O)OC)C3=C1NC(=C2)[C@@H](C)[C@@H]1CCC(=O)O showed a growth inhibition of -4.35%.
CCOC(=O)c1cc(C)nc2c1c(=O)n(-c1ccccc1)c(=O)n2CCCCN1CCN(c2ncccn2)CC1 showed a growth inhibition of -16.9%.
In the case of COc1ccc2c(C)cc(N/N=C/c3ccc(C)s3)nc2c1, the growth inhibition is reported as -39.1%.
Work on CC1(C)C2CCC1(CS(=O)(=O)O)C(=O)C2 (stereo not drawn) yielded a growth inhibition of -4.65%.
In the case of C=C(CCC(C(=O)O)C1CCC2(C)C3=C(CCC12C)C1(C)CCC(O)C(C)(C)C1CC3)C(C)C (stereo not drawn), the growth inhibition is reported as -23.6%.
In the case of CCCCCCCCCC(O)CC(=O)c1c(O)cccc1O (stereo not drawn), the growth inhibition is reported as 82.1% (active).
Work on C[C@@H]1C[C@](O)([C@@H](C)Cl)C(=O)O[C@@H]2CCN3CC=C(COC(=O)[C@]1(C)O)[C@H]23 yielded a growth inhibition of 5.7%.
With COc1ccc(C2c3cc4c(c(OC)c3CC3OCC(=O)C32)OCO4)cc1OC (stereo not drawn) the growth inhibition was 1.45%.
O=C1C=CC=C/C1=C1\N=C(c2ccccc2OCC(=O)c2ccc(Br)cc2)SS1 showed a growth inhibition of -0.75%.
In the case of O=S(=O)(O)c1cc(O)c2c(O)cc(S(=O)(=O)O)cc2c1, the growth inhibition is reported as -8.1%.
NNc1[nH]c(=S)[nH]c1C(N)=O gave a growth inhibition of -22.1%.
For COC(=O)C(C(=O)C(=O)Nc1c(C)cccc1C(C)(C)C)c1nc2ccc(Cl)cc2[nH]c1=O (stereo not drawn), the growth inhibition was -3.5%.
With CCCCCCCCCCCCC/C=C/[C@H]1[C@@H](C(=O)OC)N1S(=O)c1ccc(C)cc1 (stereo partly drawn) the growth inhibition was -10.5%.
For Cc1ccc(OCC2OC(n3cnc4nc(N)nc(Cl)c43)CC2Oc2ccc(C)cc2)cc1 (stereo not drawn), the growth inhibition was 49.3%.
For COc1ccc2nc(NC(=O)/C(C#N)=C/c3ccccc3)sc2c1, the growth inhibition was -8.95%.
